Source: PubChem BioAssay
Most compounds without a hit are left out; they make up all but 2.3% or so of the library.
uPA generation: qHTS for Inhibitors of Cell Surface uPA Generation; cell surface uPA generation assay, qHTS; Potency, µM (titrated, usually from 38.3 µM), hits mostly inhibitors; actives 0.31% (n = 330,000); active = well fitted inhibition curve with a large enough effect; inconclusive = small, poorly fitted or top-dose-only effect; inactive = no such curve, though single readings can be large or run the other way; tested in mouse RAW 264.7 cells; also: nearly all actives have a fitted effect of over 55% in size
FUS suppressor: qHTS for Suppressors of FUS Proteinopathy: Primary screen using FUS-linked yeast assay; Potency, µM (doses to about 76.6 µM), actives largely listed as activators; actives 0.24% (n = 390,000); S. cerevisiae FUS-expressing, growth rescue, OD600, 24 h; also: nearly all actives have a fitted effect of over 55% in size
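Cultures pregrown in 2.5% raffinose medium are shifted to minimal medium containing 2% galactose to express toxic FUS. Compounds are tested at several concentrations. After 24hr at 30C, growth is quantified at 600 nm absorbance.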
aSyn rescue: qHTS of alpha-syn Inhibitors; Yeast expressing alpha-synuclein, growth rescue, BacTiter-Glo, 24 h; Potency, µM (titrated, usually from 46.1 µM), usual class: activators; actives 0.14% (n = 370,000); AID 652106, 2013; also: nearly all actives have a fitted effect of over 65% in size
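Galactose-induced alpha-syn yeast (OD600=0.02, raffinose-pregrown) + pinned cpd, 24 hr, 30 deg C; growth by BacTiter-Glo luminescence. Growth restoration scores as activation.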
BCR signal inh: qHTS Assay to Find Inhibitors of Chronic Active B-Cell Receptor Signaling; ABC-DLBCL IkBa-CBG/CBR reporter, luminescence ratio, 4 h; Potency, µM (highest dose often 46.1 µM), usual class: inhibitors; AID 493014, 2011; actives 0.05% (n = 340,000); active = well fitted inhibition curve with a large enough effect in the signal ratio, with a control signal flat, not every such curve was filed as active; inconclusive = small, poorly fitted or top-dose-only effect, or effect the other way, or a change in a side signal; the % refers to the signal ratio
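TMD8 human ABC-DLBCL cells with doxycycline-inducible IκBα–green luciferase fusion and unfused red luciferase, in 0.5% FBS medium; compounds up to 46 uM, 4 h at 37C. Green/red luminescence ratio, filter-overlap corrected, fitted to concentration-response curves.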
Abeta yeast res: qHTS for compounds that reverse cellular toxicity of Amyloid beta (A-beta) peptide in yeast: Primary Screen | yeast expressing A-beta42, growth rescue, OD600, 48 h; response scale: 0% DMSO, 100% iron-clioquinol control | Potency, µM (series often up to 46.1 µM), usual class: activators | actives 0.063% (n = 410,000) | AID 1347071, 2019; also: nearly all actives have a fitted effect of over 55% in size
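Yeast A-beta toxicity model in growth medium with pinned compounds, 48 h at 30 C; growth read as absorbance at 600 nm. Normalized to FeCl3/clioquinol equimolar mix (positive) and DMSO (negative).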
TDP43 rescue: qHTS of TDP-43 Inhibitors | TDP-43 expressing yeast growth rescue, BacTiter-Glo, 24 h | Potency, µM (series often up to 46.1 µM), most hits filed as activators | actives 1.8% (n = 410,000); also: nearly all actives have a fitted effect of over 50% in size
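Luminescence from BacTiter-Glo reports growth of TDP-43-expressing yeast after 24 hr at 30 deg C with compound. Cells were raffinose-pregrown to mid-log, then seeded in galactose medium at OD600=0.02.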
Large screens that a line does not name were inactive; ! = a repeat was not active. Unless noted, calls follow the shape of the dose curve; as a rule, active = well fitted curve in the direction sought with a large enough effect; inconclusive = small, poorly fitted or top-dose-only effect, or another doubt; inactive = no such curve, though single readings can be large; an effect the other way counts as inactive or inconclusive.

NC(=S)Cc1ccccc1Cl	none
O=C(Nc1nncs1)C1CC(=O)N(C2CCCC2)C1 (stereo unspecified)	none
COc1ccccc1NC(=O)Cn1nc(-c2ccc(Cl)cc2)c2ccccc2c1=O	BCR signal inh inconclusive
CCCCCCCCCCOC(=O)Cn1c(COc2ccccc2)[n+](C)c2ccccc21	BCR signal inh inconclusive
CCOC(=O)C1=C(O)c2ccccc2C(=O)/C1=C\c1ccc(C)cc1	BCR signal inh inconclusive, TDP43 rescue 3.16µM (no result: FUS suppressor)
COC(=O)c1ccc(CNC(=O)N2CCN(S(=O)(=O)c3ccc(C)cc3)CC2)cc1	none
COC(=O)C(C(=O)N1CCN(C)CC1)C1CCCCCC1 (stereo unspecified)	none
O=C(Nc1cccc(-c2nc3cccnc3s2)c1)c1ccco1	TDP43 rescue 10µM
N=C1S/C(=C\c2cccc3ccccc23)C(=O)N1c1ccc(F)cc1	BCR signal inh inconclusive (no result: FUS suppressor)
Cc1ccnc(Nc2nc(-c3ccc(O)cc3)cs2)c1	BCR signal inh inconclusive, TDP43 rescue 12.6µM
CC1(C(=O)NS(=O)(=O)c2ccccc2Cl)CCN1C(=O)C1(c2ccccc2)CCCC1 (stereo unspecified)	TDP43 rescue inconclusive (no result: uPA generation, BCR signal inh)
C[C@@H]1CN([C@H](C)CO)C(=O)CCCn2nncc2CO[C@@H]1CN(C)S(=O)(=O)c1ccccc1F	TDP43 rescue 15.8µM (no result: uPA generation, BCR signal inh)
COc1ccc(-c2nn3c(-c4ccccc4)nnc3s2)cc1	FUS suppressor inconclusive, TDP43 rescue 14µM
O=C1C(=O)c2ccccc2C(O)=C1CCCCl	uPA generation 11.2µM, BCR signal inh inconclusive, TDP43 rescue inconclusive
CC(=O)c1c(N2CCOCC2)nc2ccc(Br)cc2c1-c1ccccc1	TDP43 rescue 14.1µM
COc1ccc(-c2noc(CCc3ccccc3)n2)cc1	BCR signal inh inconclusive, TDP43 rescue 18µM
Cc1cc(NC(=O)c2ccoc2C)ccc1Br	TDP43 rescue 11µM
Cc1cc(OCc2cc(C(=O)N(C)C3CCOC3)no2)cc(C)c1Cl (stereo unspecified)	TDP43 rescue 12.6µM
Cc1ccc(C23CC4CC(CC(CC(=O)NC(C)(C)CO)(C4)C2)C3)cc1	TDP43 rescue 35µM
CCn1cc(C(=O)NCc2ccccc2OC)c(=O)c2cc(S(=O)(=O)N3CCCCC3)ccc21	none (no result: uPA generation, aSyn rescue, BCR signal inh)
O=C(Nc1ccc(OCc2ccccc2Cl)cc1)c1cccnc1	uPA generation inconclusive, TDP43 rescue 15.8µM
Nc1nc(=S)c2[nH]cnc2[nH]1	uPA generation 0.159µM, BCR signal inh inconclusive
Cc1ccc(-c2nnc(N)o2)cc1	none
Cc1ccc(NC(=O)c2cc(-c3ccc(C)o3)nc3ccccc23)cc1	FUS suppressor inconclusive, BCR signal inh inconclusive, TDP43 rescue inconclusive
O=C(Nc1cccn2nc(COCCO)nc12)C(c1ccccc1)c1ccccc1	none (no result: uPA generation, BCR signal inh)
CCOC(=O)C1CCN(C(c2cccnc2)c2c(NC(=O)c3ccco3)sc(C)c2C)CC1 (stereo unspecified)	TDP43 rescue 14µM (no result: FUS suppressor)
CCOC(=O)C1CCN(S(=O)(=O)c2cc(-c3onc(C)c3C)ccc2OC)CC1	FUS suppressor inconclusive, TDP43 rescue 25µM (no result: uPA generation, aSyn rescue, BCR signal inh)
O=C(NCCc1ccccc1)c1ccccc1F	BCR signal inh inconclusive
Oc1ccc(-c2csc(Nc3ccccn3)n2)cc1O	uPA generation 3.98µM, BCR signal inh inconclusive
O=C(Nc1ccccc1Sc1ccccc1)c1ccccc1	Abeta yeast res inconclusive, TDP43 rescue 11.2µM
CC(C)(C)/C(O)=C/c1nc2ccccc2oc1=O	none
CCC1CCc2sc(C(=O)N(C)CC(=O)Nc3ccc(N4CCOCC4)cc3)cc2C1 (stereo unspecified)	TDP43 rescue 8.9µM
CCOC(=O)C1CCN(S(=O)(=O)c2cc(-c3cc(C)no3)ccc2C)CC1	none (no result: uPA generation, aSyn rescue, BCR signal inh)
Cc1c(Cl)cccc1NC(=S)NC1CCCC1	Abeta yeast res inconclusive, TDP43 rescue 20µM
Cc1ccc(-c2cc(C(=O)Nc3cccnc3)c3ccccc3n2)o1	FUS suppressor 3.2µM
c1csc(CSc2nnc3sc4ccccc4n23)c1	BCR signal inh inconclusive, TDP43 rescue 14.1µM
CCOc1ccc(C(=O)/C=C/c2cc(OC)c(OC)c(OC)c2)cc1	BCR signal inh inconclusive
Cc1ccc(C)c(N/N=C2\CCCNC2=O)c1	TDP43 rescue 20µM (no result: FUS suppressor)
COc1ccc(-c2c(C#Cc3ccsc3)c3cc(-c4ccc5c(c4)OCCO5)ccc3n2C)cc1	none
Cc1nc(Cl)sc1C(=O)Nc1cc(F)cc(F)c1	TDP43 rescue 11.2µM
COc1cc2ccccc2cc1C(=O)Nc1ccc(C)cc1	uPA generation 20µM, BCR signal inh inconclusive
CC1=C(C(=O)N2CCOCC2)CC(CC(=O)NC2CC2)C(=O)N1Cc1ccc(C(C)(C)C)cc1 (stereo unspecified)	none (no result: uPA generation, BCR signal inh)
Cc1nc(Cl)sc1C(=O)Nc1ccc(F)cc1	none (no result: BCR signal inh)
COc1cccc(-c2nnc(-c3ccc(C)o3)o2)c1	BCR signal inh inconclusive
CCCCCN(C(=O)CCC(=O)OCC(=O)c1ccc(F)c(F)c1)c1c(N)n(CCCC)c(=O)[nH]c1=O	FUS suppressor 28µM
COc1ccc(C(=O)Nc2nc(-c3cccs3)cs2)cc1	none (no result: FUS suppressor, BCR signal inh)
O=C(Nc1cccc2c1CCCC2)c1ccccc1Cl	BCR signal inh inconclusive
C[C@@]12C(=O)Nc3ccc(Cl)cc3C(=O)N1[C@H]1c3ccccc3OC[C@@H]1[C@@H]2c1ccccc1	uPA generation inconclusive, FUS suppressor 28.2µM, BCR signal inh inconclusive
CC1(C(=O)NCCCNc2ncc(C(F)(F)F)cc2Cl)C=CCN1C(=O)c1ccccc1 (stereo unspecified)	BCR signal inh inconclusive
COc1ccccc1OP(=O)(O)Oc1ccccc1OC	none
CCC1CCc2sc(C(=O)N(C)CC(=O)Nc3cccc(OC)c3)cc2C1 (stereo unspecified)	none (no result: FUS suppressor)
COc1ccccc1/C=N/NC(=O)c1ccc(Br)cc1	BCR signal inh inconclusive
